Experimental findings from ChEMBL document CHEMBL1157539, “Thousands of chemical starting points for antimalarial lead identification” (Nature, 2010) are described below.

Common to all, as to format: functional
In test [1] the test system is Plasmodium falciparum. As to the kind of experiment: GSK_TCMDC: Inhibition of Plasmodium falciparum 3D7 in whole red blood cells, using parasite LDH activity as an index of growth. Test compounds present at 2uM.
In test [2] the test system is Plasmodium falciparum. Description: GSK_TCMDC: Inhibition of Plasmodium falciparum Dd2 in whole red blood cells, using parasite LDH activity as an index of growth. Test compounds present at 2uM.
For test [3], the system named is HepG2. As to the kind of experiment: GSK_TCMDC: Percent inhibition of human HepG2 cell line. Test compounds present at 10uM.

Consider `CN(C(=O)Cc1ccc(Cl)cc1)C1CCN(CCCCCNC(=O)/C=C/c2ccc(Cl)c(Cl)c2)CC1`, for which the results for the Inhibition in test [1], in test [2] and in test [3] were 83%, 16% and 69%, respectively.

`O=C(NCCN1CCCC1)c1cc(-c2ccc(Cl)c(O)c2)c(-c2ccncc2)o1`: the Inhibition was determined as 92% in test [1], 0% in test [2] and 0% in test [3].

Take `Cc1cc(CN2CCC(N3CC(c4ccccc4)(c4ccccc4)OC3=O)C2)ccc1O` (configuration not stated): the Inhibition in test [1] came to 96%; in test [2], 68%; in test [3] it was 0%.

Consider `O=C(NC(Nc1ccc([N+](=O)[O-])cc1)C(Cl)(Cl)Cl)c1cccc(Cl)c1` (configuration not stated), for which the Inhibition in test [1] came to 92%; in test [2] it was 17%; in test [3], 0%.

For the compound `CCNc1cc(C(=O)N[C@@H](Cc2ccccc2)[C@H](O)CNC2(Cc3cccc(Cl)c3)CCC2)cc(N2CCCCS2(=O)=O)c1.Cl`, the Inhibition in test [1] came to 95%; in test [2] it was 83%; in test [3], 22%.

Turning to `CC1(C)N=C(N)N=C(N)N1O.Cl`, the Inhibition in test [1] turned out to be 93%; in test [2] it was 1%; in test [3], 7%.

For `CC(C)Cc1cnc2nc(N)nc(N)c2c1.Cl`, the Inhibition is given as 98% in test [1], 0% in test [2] and 66% in test [3].

Take `O=C1c2ccccc2-n2c1nc1ccccc1c2=O` [TRYPTANTHRIN]: the Inhibition in test [1] came out at 93%; in test [2], 80%; in test [3], 9%.

Regarding `CCCCCCN1CCCN(Cc2ccc(C(=O)Nc3ccc(CCC)cc3)cc2)CC1.O=C(O)C(F)(F)F`, the Inhibition is 92% in test [1], 56% in test [2] and 45% in test [3].

Turning to `Cl.NC1=NC2(CCCC2)C(c2ccc(Cl)c(Cl)c2)C(N)=N1` (configuration not stated), the values for the Inhibition in test [1], in test [2] and in test [3] were 92%, 3% and 7%, respectively.

For the compound `Nc1c2c(nc3ccccc13)C(=Cc1ccc(O)cc1)CCC2`, the results for the Inhibition in test [1], in test [2] and in test [3] were 99%, 6% and 9%, respectively.

Turning to `N=C1NC(=N)N(OCCCCCCON2C(=N)NC(=N)NC2C=Cc2ccccc2)C(C=Cc2ccccc2)N1` (configuration not stated), the Inhibition was 97% in test [1], 94% in test [2] and 17% in test [3].

Regarding `CCC[C@@H]([C@@H](CC1CCCCC1)C(=O)N[C@H](C(=O)Nc1nccs1)C(C)(C)SCCNC(=O)OCc1ccccn1)N(O)C=O`, the values for the Inhibition in test [1], in test [2] and in test [3] were 99%, 96% and 17%, respectively.

`CC(C)CNCc1ccc(-c2ccccc2CNC2CCN(Cc3ccccc3)CC2)cc1.O=C(O)C(F)(F)F`: the Inhibition in test [1] was 100%; in test [2], 41%; in test [3], 28%.

Consider `NC1CCCN(Cc2cccc(-c3ccc(-c4nc5cc(F)ccc5[nH]4)cc3)c2)C1.O=C(O)C(F)(F)F` (configuration not stated), for which the results for the Inhibition in test [1], in test [2] and in test [3] were 100%, 99% and 40%, respectively.

Regarding `COc1cc(C)nc2ccc(NC(=O)Nc3ccccc3[N+](=O)[O-])cc12`, the Inhibition in test [1] is reported as 100%; in test [2] it was 58%; in test [3], 6%.

Turning to `O=C(Nc1ccc2oc(-c3ccc(Br)cc3)nc2c1)c1ccc([N+](=O)[O-])o1`, the Inhibition in test [1] came to 92%; in test [2], 21%; in test [3], 9%.

For `CCCc1cn2c3c(cc(C(=O)N[C@@H](Cc4ccccc4)[C@H](O)CNC4CCOCC4)cc13)N(CC)S(=O)(=O)CC2.O=CO`, the Inhibition was 97% in test [1], 98% in test [2] and 2% in test [3].

For the compound `FC(F)(F)c1cccc(CNCCCCCNCc2ccc(Cl)cc2)c1`, the Inhibition in test [1] was 91%; in test [2], 15%; in test [3] it was 13%.

For `O=C(Nc1ccc(OC2CCN(Cc3ccsc3)CC2)c(Cl)c1)c1ccc(F)cc1.O=C(O)C(F)(F)F`, the Inhibition in test [1] is recorded as 98%; in test [2], 83%; in test [3] it was 31%.

`Cc1cc(N[C@@H](CC(C)C)C(=O)NC2CCCC2)nc(NCc2ccccc2C)n1.O=C(O)C(F)(F)F`: the Inhibition in test [1] is listed as 98%; in test [2], 44%; in test [3], 2%.

`CCCc1cc(=O)[nH]c(-n2nc(C)cc2NC(=O)c2cc3ccccc3o2)n1`: the Inhibition in test [1] is reported as 90%; in test [2], 63%; in test [3], 39%.

Turning to `Cn1cc(C2CCN(CCCCNC(=O)c3sc(-c4ccc(C(F)(F)F)cc4)nc3CO)CC2)c2ccccc21`, the Inhibition in test [1] amounted to 95%; in test [2], 15%; in test [3], 46%.

Take `Cc1cc(=NN=Cc2ccccc2)c2cc(F)ccc2[nH]1`: the Inhibition turned out to be 100% in test [1], 94% in test [2] and 11% in test [3].

For the compound `O=C(O)C(F)(F)F.Oc1ccc(CCNc2nc(NCCOc3ccccc3-c3ccccc3)nc(N3CCNCC3)n2)cc1`, the figures for the Inhibition in test [1], in test [2] and in test [3] were 93%, 17% and 22%, respectively.

Take `COc1cc(C2=NN(S(=O)(=O)c3c(Cl)cc(Cl)cc3Cl)CCCC2)ccc1Cl`: the figures for the Inhibition in test [1], in test [2] and in test [3] were 98%, 97% and 3%, respectively.

For `O=C(O)C(F)(F)F.c1ccc(CNCc2cccc(-c3ccc(-c4nc5ccccc5[nH]4)cc3)c2)cc1`, the Inhibition is given as 97% in test [1], 39% in test [2] and 10% in test [3].

With `CCOC(=O)COc1cccc(CNc2ccc3nc(N)nc(N)c3c2)c1`, the Inhibition is listed as 100% in test [1], 99% in test [2] and 18% in test [3].

With `COc1cccc(C2(c3cccc(OC)c3)N=C(N)N(CCCc3ccccc3)C2=O)c1.O=CO`, the Inhibition was determined as 98% in test [1], 93% in test [2] and 3% in test [3].
